# hgDAF12 agonist: activates the H. glycines DAF-12 receptor ligand-binding domain; HEK293 GAL4-hgDAF12 UAS-luciferase reporter, agonist luminescence; normalized to butyrate control; activation, % at 6.8 µM; AID 687014; 1.8% of 370,000 active;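 active = activation above a cutoff set at the mean of all screened compounds plus 3 SD, cut at about 10% in these data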;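 also: 0% = DMSO wells and 100% = sodium butyrate wells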
# DAX1 inh-1: inhibitors of human orphan nuclear receptor DAX1 (NR0B1); P51843; HEK293 Gal4-DAX1 luciferase reporter, luminescence; inhibition, % at 6.75 µM; 0.99% of 340,000 active; AID 504766;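 active = inhibition above the mean over all tested compounds plus 3 SD, cut at about 4.2% in these data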;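 also: 0% = DAX1-transfected cells with DMSO and 100% = empty-vector control cells with DMSO; inhibition shows as a rise in luminescence from relieved DAX1 repression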
# Target sequence (P51843 207-470 limits assumed): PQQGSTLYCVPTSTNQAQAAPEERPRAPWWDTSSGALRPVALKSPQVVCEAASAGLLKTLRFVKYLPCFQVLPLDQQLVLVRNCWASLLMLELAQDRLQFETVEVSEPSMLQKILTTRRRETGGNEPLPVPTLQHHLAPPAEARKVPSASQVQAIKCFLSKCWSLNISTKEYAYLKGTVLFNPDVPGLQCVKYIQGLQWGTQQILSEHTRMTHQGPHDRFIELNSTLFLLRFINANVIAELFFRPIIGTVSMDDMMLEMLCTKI
# ssDAF-12 act: activators of S. stercoralis DAF-12 nuclear receptor; HEK293 ssDAF-12/GRIP1 lit1-tk-luc reporter, luminescence; % of 3 µM dafachronic acid response; activation, % at 6.8 µM; 1% of 370,000 active; AID 652126;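 active = activation above the mean over all tested compounds plus 3 SD, cut at about 0.9% in these data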;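 also: 0% = DMSO-only wells and 100% = 3 µM delta7-dafachronic acid wells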
# FXN GAA850 act: activators of GAA850 frataxin (FXN) promoter | HEK293 lucGAA850 FXN promoter luciferase reporter, 24 h; percent of 10 µM SAHA response | AID 540364 | 0.56% of 360,000 active | activation, % at 6 µM;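 active = activation above the average of all compounds screened plus 3 SD, cutoff fixed separately per campaign, cut at about 7.5% in these data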;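 also: 0% = DMSO wells and 100% = 10 µM SAHA wells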
# hcDAF-12 act: H. contortus DAF-12 activation, primary screen. HEK293 hcDAF-12 lit1-tk-luc reporter, luminescence; 0% DMSO, 100% Δ7-dafachronic acid. activation, % at 6.8 µM. 1.4% of 370,000 active. AID 652067;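 active = activation above the mean of all tested compounds plus 3 SD, cut at about 5.5% in these data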;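 also: 100% = response to 3 µM Δ7-dafachronic acid high control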
# DAX1 inh-2: inhibitors of DAX1 repression of SF-1 activated StAR promoter; AID 652010; 1.1% of 370,000 active; inhibition, % at 6.8 µM; HEK293T StAR-luciferase reporter, SF-1/DAX-1 repression relief;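 active = inhibition above the mean over all tested compounds plus 3 SD, cut at about 3.6% in these data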;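 also: 0% = DAX-1 cells with DMSO and 100% = cells lacking DAX-1 with DMSO; higher inhibition means more luminescence from relief of DAX-1 repression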
# The depositor's hits bear a star; · = not tested or not shown; ! = a repeat was not active. Shown are actives, neighbours in structure and some others; about 4.5% of the full set was active somewhere.
SMILES,hgDAF12 agonist,DAX1 inh-1,ssDAF-12 act,FXN GAA850 act,hcDAF-12 act,DAX1 inh-2
Cc1ccccc1OCc1nnc2n1CC(C)S2 (stereo unspecified),3,4.6*,0,-1,1,-1
O=C(CSc1nc2ccccc2c(=O)n1NC(=O)c1ccccc1)c1ccc(Cl)cc1,12*,3,0,3,3,3
CC(=O)Nc1ccc(-c2csc(Nc3cccc(C)n3)n2)cc1,11*,3,0,6,1,2
O=C(CN(Cc1ccco1)C(=O)c1cc(=O)[nH]c2ccccc12)Nc1ccccc1C(F)(F)F,-2,6.3*,-1,-2,0,0
CC1CCC(NC(=O)Cn2c(=O)[nH]c3ccsc3c2=O)CC1 (stereo unspecified),3,2,-1,3,1,0
O=C1CCCC2=C1C(c1ccc(OS(=O)(=O)c3ccc(Cl)cc3)cc1)C1=C(CCCC1=O)O2,-1,7.2*,-1,-1,-1,0
CN1CCN(C(=O)C[C@H]2CC[C@H]3[C@@H](COC[C@@H](O)CN3Cc3cccc(F)c3)O2)CC1,-3,·,-1,·,-1,0
COc1ccc(N/N=C(\C#N)C(=N)N2CCOCC2)cc1,8,5.3*,-1,2,0,3
Cc1ccc2c(c1)C(CS(=O)(=O)NCCc1ccccc1)NC2 (stereo unspecified),0,·,-1,·,-2,-1
COc1ccc2c(=O)c(Oc3ccc(C(=O)O)cc3)c(C(F)(F)F)oc2c1,10,-2,0.9*,2,3,4.2*
Nc1ccc(C(=O)O)c(O)c1,11*!,-1,-1,-2,-1,0
CN(C)c1ccc(/C=N/NC(=O)c2ccccc2Cl)cc1,5,-1,-1,-3,1,-2
Cc1ccccc1CNC(=O)CN1C(=O)c2ccccc2S1(=O)=O,-2,0,-1,0,1,0
COc1ccc(C(=O)N2CCN(C(=O)C3CCCO3)CC2)cc1[N+](=O)[O-] (stereo unspecified),-1,0,-1,-2,0,0
CN1C2=N[C@H](c3ccccc3Br)CC(=O)N2/C(=C\c2ccccc2)[C@@H]1c1ccccc1,-2,·,-1,·,2,·
O=C(O)c1cccc2c1C(=O)c1cc([N+](=O)[O-])cc([N+](=O)[O-])c1-2,0,-2,0.9*,1,0,0
C/C(=N\NC(=O)c1ccc(Cn2cc(Br)cn2)o1)c1ccc(NC(=O)c2ccoc2C)cc1,9,0,0,3,2,4.4*
Cn1c(SCC2CCC2)nnc1-c1ccco1,8,·,-1,·,2,-1
Cc1ccc2nc(SCC(=O)c3ccc(O)cc3O)[nH]c2c1,11*,3,0,2,5,2
C#CCN1CC(N(C)CCOC(=O)CSc2ccccc2)CS1(=O)=O (stereo unspecified),5,·,-1,·,-1,-1
CC(C)(C)c1cc(NCCCn2ccnc2)n2ncc(-c3ccc(Cl)cc3)c2n1,10*,1,-1,-1,1,0
CCOC(=O)N1CCN(C(=S)NC(C)(C)C)CC1,2,5.2*,-1,-2,-1,1
Nc1nonc1-n1nnc(C(=O)N/N=C/c2cccc(F)c2)c1CN1CCCCCC1,1,4.7*,-2,1,-1,0
CC(=O)N1CCN(CC(=O)NC(=O)Nc2ccc3c(c2)OCCO3)CC1,2,-1,-1,1,0,0
CCn1cc(Br)c(C(=O)Nc2nccs2)n1,11*,0,0,1,6.0*,0
SMILES,hgDAF12 agonist,DAX1 inh-1,ssDAF-12 act,FXN GAA850 act,hcDAF-12 act,DAX1 inh-2
Cc1nc2ccc(NC(=O)c3ccco3)cc2s1,12*,1,-1,2,1,2
COc1ccc2[nH]c(=O)c(CNc3cc(C)ccc3C)cc2c1,3,2,-1,2,3,0
CCCCNC(=O)c1cc(-c2ccc3c(c2)OCO3)on1,2,3,0,3,3,1
CCOc1ccc(NC(=O)C(=S)NC2CCCCC2)cc1,3,-1,-1,5,2,1
CC1CCCN(C(=O)CSCC(=O)Nc2nc(-c3cccs3)cs2)C1 (stereo unspecified),3,0,0,4,6.4*,1
CC1(C)Cc2nc3sc(C(=O)NCCCO)c(N)c3cc2CS1,7,5.0*,-1,2,1,1
CCOC(=O)c1sc(=NC(=O)c2cccc(C)c2)n(C)c1C,7,1,-1,4,2,3.8*
O=C(NC(=S)Nc1ccc(N2CCCCC2)cc1)c1cccs1,12*,2,0,6,3,2
CCCCOc1ccc(C(=O)n2ccc3ccc(-c4ccc5ccn(Cc6cccc(C(=O)OC)c6)c5c4)cc32)cc1,-2,·,-1,·,2,-1
COc1ccc2c(c1)OC/C(=C/c1cccs1)C2=O,10,2,0,3,3,4.2*
O=C1CC(NNc2ccccc2)C(=O)N1c1ccccc1 (stereo unspecified),0,2,0,2,6.3*,1
O=c1c(-c2nc3ccccc3s2)cccn1Cc1ccccc1,12*,2,0,4,1,1
Cc1c(C(=O)NNc2c(Cl)cccc2Cl)n(C)oc1=O,-2,6.2*,-1,1,-2,1
O=S(=O)(CC1NCc2cc(F)ccc21)NC1CCCC1 (stereo unspecified),4,·,-1,·,2,-1
CCc1nnn2c1Cn1c3ccccc3c(=O)n1[C@@H](C(C)C)C2,0,·,-1,·,-1,0
COC(=O)c1cc(=O)c2c([N+](=O)[O-])ccc(OC)c2o1,-1,4.6*,-1,-1,-2,0
CCc1ccn2cc(-c3ccc4c(c3)OCO4)nc2c1,-3,·,-2,-9,1,0
COC(=O)N/N=C\c1ccc(OC(=O)c2ccco2)cc1,1,·,-1,2,-3,0
O=[N+]([O-])c1ccccc1C=CC=NN=Cc1ccccc1O,1,5.5*,0,-2,2,-1
CSc1nc2ccc(NC(=O)CS(=O)(=O)c3ccccc3)cc2s1,11*,3,0,4,1,2
O=C(O)c1cc(S(=O)(=O)NC(Cc2c[nH]c3ccccc23)C(=O)O)ccc1Cl (stereo unspecified),2,1,0.9*,2,5.9*,0
COc1ccc(C2=NCCn3nc4cc([N+](=O)[O-])ccc4c32)cc1,1,-1,-1,2,5.8*,1
CCOC(=O)COc1ccccc1C1Nc2ccccc2C(=O)N1c1cccc(Cl)c1 (stereo unspecified),12*,1,-1,-7,2,3
C[C@@H]1CN([C@H](C)CO)C(=O)CCCn2cc(nn2)CO[C@H]1CN(C)C(=O)NC1CCCCC1,1,0,-1,1,-1,1
COc1cc(NC(=O)c2ccccn2)cc(OC)c1OC,0,1,-1,-3,-1,0

# Screening data as filed in PubChem BioAssay.
